Compounds with a hit are over-represented: about 19% of the library has one in this group of screens.
RORg inh: blocks mouse ROR gamma transcriptional activity; P51450; AID 2551; 310,000 tested, 5.4% active; Drosophila S2 Gal4-RORgamma UAS-luciferase reporter, 20 h; Potency, µM (series often up to 53.6 µM), for inactives: top-dose activity change, negative = inhibition, actives largely listed as inhibitors; also: nearly all actives have a fitted effect of over 60% in size
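Schneider cells (Drosophila), stable Gal4 DBD–ROR gamma + UAS-luc; 1 hr cmpd preincubation; Cu2+ induction 700 uM final; 20 hr ambient; luminescence.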
TDP1 block: inhibitors of human tyrosyl-DNA phosphodiesterase TDP1 | AID 485290 | 350,000 tested, 0.28% active | recombinant TDP1, AlphaScreen DNA substrate cleavage | Q9NUW8 | Potency, µM (titrated, usually from 130 µM), for the others: top-dose activity change, negative = inhibition, hits mostly inhibitors; also: nearly all actives have a fitted effect of over 40% in size
Target sequence (Q9NUW8 whole entry, looked up): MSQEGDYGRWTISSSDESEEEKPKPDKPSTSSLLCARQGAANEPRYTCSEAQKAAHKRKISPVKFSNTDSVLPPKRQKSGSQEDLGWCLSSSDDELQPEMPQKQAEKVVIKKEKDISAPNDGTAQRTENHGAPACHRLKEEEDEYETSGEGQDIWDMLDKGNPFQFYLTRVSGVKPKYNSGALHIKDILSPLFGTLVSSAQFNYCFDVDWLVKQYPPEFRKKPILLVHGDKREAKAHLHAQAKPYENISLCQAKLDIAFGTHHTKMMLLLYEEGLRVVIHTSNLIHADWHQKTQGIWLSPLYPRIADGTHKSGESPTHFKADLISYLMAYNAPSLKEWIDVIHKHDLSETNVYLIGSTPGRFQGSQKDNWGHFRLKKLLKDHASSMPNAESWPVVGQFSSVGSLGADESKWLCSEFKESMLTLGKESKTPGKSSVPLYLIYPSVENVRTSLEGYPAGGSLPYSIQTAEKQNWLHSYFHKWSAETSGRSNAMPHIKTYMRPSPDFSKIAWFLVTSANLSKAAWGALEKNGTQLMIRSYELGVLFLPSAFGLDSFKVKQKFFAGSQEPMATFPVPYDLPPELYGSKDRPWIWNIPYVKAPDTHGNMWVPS
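Recombinant human Tdp1 (E. coli-expressed, 1 nM final) preincubated with compounds 15 min at room temperature, then 5'-biotin/3'-phosphotyrosine-FITC DNA substrate (15 nM final) added for 5 min. AlphaScreen beads (10 ug/ml final) added 10 min; cleavage lowers signal.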
TDP1 cell noCPT: qHTS for Inhibitors of human tyrosyl-DNA phosphodiesterase 1 (TDP1): qHTS in cells in absence of CPT; DT40 Tdp1-/- hTDP1 cells, no CPT, ATP luminescence, 48 h; Potency, µM (top dose mostly 46.2 µM), without a hit: at the top dose activity change, negative = growth inhibition, hits mostly inhibitors; 420,000 tested, 15% active; also: nearly all actives have a fitted effect of over 55% in size
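Readout: luminescence from CellTiter-Glo after 30 min in the dark at RT. Cells: DT40 Tdp1-/- with stable hTDP1, 400/well. Exposure: compounds alone, ≥48 hr, 37 °C.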
TDP1 cell CPT: growth inhibition of DT40 Tdp1-/-;hTDP1 cells with camptothecin (screen for TDP1 inhibitors); Potency, µM (highest dose often 46.2 µM), for the others: at the top dose activity change, negative = growth inhibition, usual class: inhibitors; chicken DT40 Tdp1-/-;hTDP1 cells + 20 nM CPT, ATP luminescence, 48 h; 420,000 tested, 12% active; also: nearly all actives have a fitted effect of over 55% in size
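Chicken DT40 Tdp1-/- cells complemented with human TDP1, 400 cells/well, exposed to compounds plus 20 nM camptothecin for at least 48 h at 37 C; viability read as ATP content by CellTiter-Glo luminescence.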
Gal4-VP16 FLuc: inhibits Gal4-VP16 luciferase reporter, ROR gamma counter-screen. Drosophila S2 Gal4-VP16 UAS-luciferase, luminescence, 20 h. Potency, µM (top dose mostly 53.6 µM), without a hit: top-dose activity, negative = inhibition, actives largely listed as inhibitors. 310,000 tested, 3.5% active;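 also: Gal4-VP16 expression switched on by copper sulfate through the metallothionein promoter; nearly all actives have a fitted effect of over 50% in size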
* hit, by the source's call; u = inconclusive; x = no result given; [ ] = remark or other dose. Calls follow the shape of the dose curve; as a rule, active = well fitted curve in the direction sought with a large enough effect; inconclusive = small, poorly fitted or top-dose-only effect, or another doubt; inactive = no such curve, though single readings can be large; an effect the other way counts as inactive or inconclusive. % is scaled to controls: 0 for no effect and ±100 for the full control effect; potency is read from the fitted curve at half-maximal effect.

SMILES	RORg inh	TDP1 block	TDP1 cell noCPT	TDP1 cell CPT	Gal4-VP16 FLuc
O=C(NNC(=O)c1ccccc1F)c1cccc(S(=O)(=O)N2CCc3ccccc32)c1	x	0%	10µM*	18µM*	x
O=C1CC(c2cccnc2)c2cc3c(cc2N1)OCCO3 (stereo not drawn)	-39%	2%	-14%	1%	7%
COc1ccc(C(=O)Nn2cnc3ccccc3c2=O)cc1[N+](=O)[O-]	-2%	x	1%	-5%	6%
NC(=S)N/N=C\c1ccccc1OCc1ccccc1	2.2µM*	7%	u	29µM*	3.5µM*
Cc1cc(SCC(=O)NC(=O)NCc2ccco2)nc2c(C)cccc12	3%	-13%	29µM*	u	u
COc1ccc(CCC(=O)N2c3ccccc3N=C(c3ccc(C(F)(F)F)cc3)C2C(=O)NC(C)C)cc1 (stereo not drawn)	x	x	u	23µM*	x
OC(c1ccccc1)(c1ccccc1)C1CCN(C(=S)NCCc2ccccc2)CC1	13µM*	5%	u	u	u
COc1ccc(C(=O)NCCc2csc(-c3ccc(Cl)cc3)n2)c(OC)c1	x	1%	23µM*	u	x
Cc1cc2c(s1)c1cnn(Cc3cccc(F)c3F)c(=O)c1n2C	x	-4%	x	x	x
O=C(O)c1cc2c(cc1NC(=O)c1ccccc1OC(F)F)OCCCO2	-5%	5%	-11%	-18%	5%
Cc1ccc(NC(=S)NC(=O)CC2CC(C)(C)OC2=O)cc1 (stereo not drawn)	u	-3%	-18%	-3%	-6%
Cc1ccc(NC(=O)CNc2ccc(Cl)cc2F)cc1	u	3%	3%	-20%	0%
COCCNc1nc(NCc2ccccc2)c2cnn(C)c2n1	-3%	0%	u	-3%	5%
COc1ccc(C2C3=C(CCCC3=O)Nc3nc(C(F)(F)F)nn32)cc1OC (stereo not drawn)	4.5µM*	7%	-26%	-2%	-12%
O=C(Nc1ccncc1)c1cc(S(=O)(=O)N2CCCCC2)ccc1Cl	x	-7%	u	9.2µM*	x
Cc1ccc(NC(=S)NCc2ccc(Cl)cc2)c(C)c1	4.5µM*	x	u	u	4.5µM*
CC(=O)NC(=S)NNC(=O)CCc1ccccc1	34%	-4%	u	u	-6%
NC(=O)c1ccccc1N/C=C/C(=O)c1ccc(F)cc1	0.56µM*	-10%	15µM*	u	u
CC(C)(C)c1ccc(Cn2nnc3c(=O)[nH]c(C4CCCN(C(=O)Cc5cccs5)C4)nc32)cc1 (stereo not drawn)	u	4%	u	23µM*	-24%
CC1=C(C)C(=O)C(N2CCOCC2)=CC1=O	22µM*	-1%	15µM*	16µM*	u
CCCCCC(=O)N1C[C@@H](n2cc(-c3ccc(F)cc3)nn2)[C@H](O)C[C@@H]1c1ccc(Cl)cc1	x	x	12µM*	15µM*	x
Cc1cc(OCC(=O)NC2CC(C)(C)NC(C)(C)C2)c(C)cc1Br	1%	-2%	13µM*	u	-7%
Cc1cccc(-n2ncc3c2CCCC3NC(=O)Cc2c(C)noc2C)c1C (stereo not drawn)	20%	0%	u	u	10µM*
CN(C)c1nc(Cl)nc(NCCOc2ccccc2)n1	19%	-5%	-1%	0%	15%
CC(C)Cn1c(SCC(N)=O)nnc1-c1cccc(S(=O)(=O)N2CCOCC2)c1	x	2%	0%	10%	x
SMILES	RORg inh	TDP1 block	TDP1 cell noCPT	TDP1 cell CPT	Gal4-VP16 FLuc
COc1cc(CNc2ccccc2Oc2cc(=O)n(C)c(=O)n2C)cc(OC)c1OC	-30%	0%	u	u	-22%
CN(C)C(=O)CCC(=O)N1CCCC(C(=O)c2ccc3c4c(cccc24)CC3)C1 (stereo not drawn)	32%	0%	15µM*	u	-11%
CCOc1ccc(NC(=O)CC2C(=O)N(C)C(=S)N2CCCc2ccccc2)cc1 (stereo not drawn)	u	2%	-19%	-1%	-3%
O=C(CP(=O)(c1ccccc1)c1ccccc1)N/N=C/c1cc(Br)cc(Br)c1O	1.1µM*	8%	15µM*	15µM*	2.5µM*
Cn1c(/N=C/c2c[nH]c3ccccc23)nc2ccccc21	23%	10%	-23%	-17%	0%
O=c1nc(/C=C/c2ccccc2C(F)(F)F)cc(C(F)(F)F)[nH]1	x	7%	-16%	-11%	x
S=c1[nH]nc(Cc2ccccc2)n1-c1ccc(Cl)cc1	2.2µM*	0%	6%	13%	u
Cc1ccc(NC(=O)c2ccc3c(c2)NC(=O)c2ccccc2S3)c(Cl)c1	x	0%	3.3µM*	3.7µM*	x
CC(C)c1ccc(NC(=O)C2CCN(S(=O)(=O)c3ccc4c(c3)NC(=O)CO4)CC2)cc1	u	5%	23µM*	u	-3%
O=C1CCCN2N=C(SCC(=O)Nc3cccc(Cl)c3)SC2=N1	u	4%[0.0935 µM]	21µM*	16µM*	-2%
CCCNC(=O)c1ccc(SC)cc1OC	-36%	4%	-11%	-12%	-4%
CC1=C(c2ccc(C(C)C)cc2)S(=O)(=O)N=C1N1CCN(c2ccc(F)cc2)CC1	x	-3%	10µM*	21µM*	x
OCCc1ccc(-c2ccc(Cl)cc2)o1	16%	7%	-6%	-19%	10%
CC(C)Oc1cccc(C(=O)N/N=C/c2ccoc2)c1	u	-12%	0%	-2%	-4%
COc1cccc(NC(=O)CCN2C(=O)c3ccc([N+](=O)[O-])cc3C2=O)c1	-33%	0%	-8%	8%	5%
Cc1ccc(/C=C(\C#N)c2nc(-c3cc4c(ccc5ccccc54)oc3=O)cs2)cc1	x	0%[12.3 µM]	-8%	3%	x
CCCCCC(=O)NNC(=S)NC(=O)c1ccc([N+](=O)[O-])cc1	2.8µM*	6%	u	-6%	6.3µM*
COCCN(Cc1cc2cccc(C)c2n2nnnc12)C(=O)C(F)(F)F	7%	2%	-16%	u	-13%
COc1ccccc1C(=O)NC(=S)Nc1ccc2[nH]c(=O)[nH]c2c1	9%	2%	14%	21%	4%
Cc1cc(C)cc(-n2c3nc4ccccc4nc3c3c(=O)n(Cc4ccco4)cnc32)c1	11µM*	5%	12µM*	23µM*	11µM*
